These results are taken from PubChem BioAssay.

The test system of test [1] is Wnt5a (protein binding on small-molecule microarray). The test can be described thus: small molecules binding Wnt5a protein – biophysical, small-molecule microarray, 635/667 nm fluorescence, primary screen (AID 1142).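 Further: fluorescence read at 667 nm with signal to noise per printed feature.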 The note with it: 635 nm fluorescence, higher = more signal.
Test [2] is described as follows: ATP-based viability of Huh7 replicon cells – cell-based, CellTiter-Glo luminescence, basal, 48 h, cytotoxicity control for HCV replication inhibitor project, primary screen (AID 1143).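 Further: Huh7 hepatoma cells carrying a hepatitis C replication reporter with no stimulus; test concentration not given here.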 The note with it: higher = more signal, called active from +8 up or from −8 down. On the technique in general: In antiviral work, replicon cells carry a viral genome segment that copies itself.

Test [3] is described as follows: Pseudomonas biofilm growth suppression – PAO1 strain, BacTiter-Glo luminescence, LB-PBS, primary screen (AID 1144). The note with it: P. aeruginosa PAO1 biofilm, 12 h, higher = more signal.
Test [4] can be described thus: basal CRE-LacZ reporter activity in PC12 – cell-based, unstimulated, primary screen (AID 1145). The note with it: no forskolin, luminescence, 4.5 h, higher = more signal, called active from +8 up or from −8 down.
A short description of test [5]: forskolin-driven CRE-LacZ activity in PC12 – cell-based, CRE-LacZ reporter, forskolin-stimulated, primary screen (AID 1146).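 Further: PC12 cells with 6xCRE LacZ reporter stimulated by forskolin 10 µM; beta-galactosidase reporter signal reflecting CREB driven transcription.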 To be noted: luminescence, 4.5 h, higher = more signal, called active from +8 up or from −8 down.
The target in test [6] is Streptavidin (Streptomyces avidinii) (UniProt P22629). The test can be described thus: compounds binding control protein streptavidin – biophysical, small-molecule microarray, 635/667 nm fluorescence, artefact control for SMM compound annotation, primary screen (AID 1147).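 Further: signal reflects streptavidin binding to arrayed compounds as a control protein.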 The note with it: higher = more signal.
Streptavidin (Streptomyces avidinii), sequence (P22629 whole entry, looked up): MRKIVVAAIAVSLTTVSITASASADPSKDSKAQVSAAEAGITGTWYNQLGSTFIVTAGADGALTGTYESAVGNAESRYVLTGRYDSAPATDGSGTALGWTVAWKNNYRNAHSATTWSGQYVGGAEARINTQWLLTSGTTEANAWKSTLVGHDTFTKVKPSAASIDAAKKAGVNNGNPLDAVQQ
A short description of test [7]: probe aInhba binding on compound microarray – biochemical, small-molecule microarray, 635/667 nm fluorescence, primary screen (AID 1148).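 Further: score merges 667nm spot fluorescence with signal-to-noise for antibody binding to printed compounds.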 The note with it: higher = more signal.
Test [8] addresses Torsin-1A (Homo sapiens) (UniProt O14656). Nature of the test: TOR1A wild-type binding on microarray – cell lysate, small-molecule microarray, lysate, 635/667 nm, primary screen (AID 1149). The note with it: COS7 hTOR1A-WT lysate, 635 nm fluorescence, higher = more signal.
For test [9] the target is unchanged. Nature of the test: torsin A mutant lysate binding on microarrays – cell lysate, small-molecule microarray, COS7 lysate, 635/667 nm fluorescence, primary screen (AID 1150).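 Further: score pools 667 nm emission and signal to noise measuring lysate protein binding.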 To be noted: COS7 hTOR1A mutant lysate, 635 nm fluorescence, higher = more signal.
Test [10] relates to Sonic hedgehog protein (Shh). Nature of the test: Sonic hedgehog microarray binding compounds – biochemical, small-molecule microarray, 635/667 nm fluorescence, primary screen (AID 1151).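 Further: Shh protein binding to compounds spotted on small-molecule microarray slides; score combines spot fluorescence intensity with signal-to-noise across triplicate slides.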 To be noted: 635 nm fluorescence, higher = more signal.
The nature of test [11]: optical density shifts of acrAB sulA E. coli – strain DRC41, OD650, 48 h, E. coli filamentation inducer project, primary screen (AID 1152).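 Further: E. coli MC1000 strain DRC41 lacking acrAB efflux pump and sulA.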 To be noted: higher = more signal, called active from +8 up or from −8 down.
A short description of test [12]: probe aLefty1 binding on compound microarray – biochemical, small-molecule microarray, 635/667 nm fluorescence, primary screen (AID 1153).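 Further: score merges spot fluorescence with signal-to-noise ratio from the scanned slide images.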 The note with it: higher = more signal.
Test [13] is described as follows: plasmodial surface anion channel blockers, osmotic lysis – cell-based, P. falciparum Indochina, OD700, 1 h, primary screen (AID 1154). The note with it: P. falciparum Indochina infected RBC osmotic lysis, higher = more signal, called active from +8 up or from −8 down.
Test [14] in a line: plasmodial surface anion channel blockers, osmotic lysis – cell-based, P. falciparum Indochina, OD700, 2 h, primary screen (AID 1155).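 Further: lysis reports solute entry through the parasite surface anion channel PSAC.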 To be noted: P. falciparum Indochina infected erythrocytes, higher = more signal, called active from +8 up or from −8 down.
A short description of test [15]: changes in parasitized red cell lysis, either direction – P. falciparum Indochina, OD700, 3 h, PSAC antagonist project, primary screen (AID 1156). The note with it: P. falciparum-infected erythrocytes, osmotic lysis, higher = more signal, called active from +8 up or from −8 down.
The nature of test [16]: plasmodial surface anion channel blockers, osmotic lysis – cell-based, P. falciparum Indochina, OD700, 18 h, primary screen (AID 1157). To be noted: P. falciparum Indochina infected erythrocytes, osmotic lysis OD700, 18 h; higher = more signal, called active from +8 up or from −8 down.
Test [17] is described as follows: S6 kinase pathway phospho-S6 level changes – cell-based, A549, cytoblot, luminescence, serum-stimulated, primary screen (AID 1158).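 Further: serum-stimulated A549 lung adenocarcinoma cells; signal is phosphorylated S6 detected by cytoblot immunostaining with HRP secondary.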 The note with it: 5 h, higher = more signal.
Test [18] addresses NADPH oxidase 2 (Homo sapiens) (UniProt P04839). Nature of the test: compounds shifting NOX2 Amplex Red fluorescence – cell-based, HEK293-NOX2, PMA-stimulated, NOX inhibitor project, primary screen (AID 1159). Further: test concentration not given here. The note with it: 45 min, higher = more signal, called active from +8 up or from −8 down.
Test [19] concerns the target NADPH oxidase 4 (Homo sapiens) (UniProt Q9NPH5). The test can be described thus: compounds shifting NOX4 Amplex Red fluorescence – cell-based, HEK293-NOX4, tetracycline-induced, NOX inhibitor project, primary screen (AID 1160). The note with it: HEK293-NOX4, Amplex Red H2O2 fluorescence, 45 min; higher = more signal, called active from +8 up or from −8 down.
The target in test [20] is NADPH oxidase 5 (Homo sapiens) (UniProt Q96PH1). The test can be described thus: compounds shifting NOX5 Amplex Red fluorescence – cell-based, HEK293-NOX5, NOX inhibitor project, primary screen (AID 1161). To be noted: HEK293-NOX5, ionomycin, 45 min, higher = more signal.
NADPH oxidase 5 (Homo sapiens), sequence (Q96PH1 whole entry, looked up): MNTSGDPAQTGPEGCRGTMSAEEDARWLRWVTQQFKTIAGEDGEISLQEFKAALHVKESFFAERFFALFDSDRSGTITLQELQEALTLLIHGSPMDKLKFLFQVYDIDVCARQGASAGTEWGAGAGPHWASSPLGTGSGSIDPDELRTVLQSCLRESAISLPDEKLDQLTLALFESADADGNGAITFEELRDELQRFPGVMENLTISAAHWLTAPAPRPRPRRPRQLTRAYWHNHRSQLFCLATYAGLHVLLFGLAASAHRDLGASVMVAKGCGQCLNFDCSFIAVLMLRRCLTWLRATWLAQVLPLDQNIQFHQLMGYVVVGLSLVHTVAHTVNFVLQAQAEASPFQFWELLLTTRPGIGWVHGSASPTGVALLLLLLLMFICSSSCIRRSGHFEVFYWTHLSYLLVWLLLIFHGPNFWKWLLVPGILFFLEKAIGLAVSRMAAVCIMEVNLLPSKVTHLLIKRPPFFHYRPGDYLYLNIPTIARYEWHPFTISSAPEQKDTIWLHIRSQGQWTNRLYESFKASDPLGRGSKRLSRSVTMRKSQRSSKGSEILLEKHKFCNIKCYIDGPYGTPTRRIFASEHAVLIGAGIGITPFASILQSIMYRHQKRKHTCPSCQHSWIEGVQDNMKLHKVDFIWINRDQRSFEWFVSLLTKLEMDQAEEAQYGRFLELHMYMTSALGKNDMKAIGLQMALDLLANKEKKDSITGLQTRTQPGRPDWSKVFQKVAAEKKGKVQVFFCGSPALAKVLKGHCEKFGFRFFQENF

Active and inactive are the calls of the source. Unless noted, how the calls were made is not given here.

NADPH oxidase 2 (Homo sapiens), sequence (P04839 whole entry, looked up): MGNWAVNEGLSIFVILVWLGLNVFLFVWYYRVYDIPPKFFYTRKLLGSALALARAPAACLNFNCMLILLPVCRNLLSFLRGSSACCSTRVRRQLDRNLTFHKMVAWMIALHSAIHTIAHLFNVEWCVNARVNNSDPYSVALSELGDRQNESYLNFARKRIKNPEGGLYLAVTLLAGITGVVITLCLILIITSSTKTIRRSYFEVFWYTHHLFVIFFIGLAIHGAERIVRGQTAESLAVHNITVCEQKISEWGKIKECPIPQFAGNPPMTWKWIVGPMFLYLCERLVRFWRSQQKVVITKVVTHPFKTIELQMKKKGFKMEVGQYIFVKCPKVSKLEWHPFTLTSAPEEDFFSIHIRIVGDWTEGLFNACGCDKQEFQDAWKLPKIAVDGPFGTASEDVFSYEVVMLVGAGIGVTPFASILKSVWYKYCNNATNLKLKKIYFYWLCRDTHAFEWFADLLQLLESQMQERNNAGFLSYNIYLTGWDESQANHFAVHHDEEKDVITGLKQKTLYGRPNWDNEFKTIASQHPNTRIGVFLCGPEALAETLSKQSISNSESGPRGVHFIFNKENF
Torsin-1A (Homo sapiens), sequence (O14656 whole entry, looked up): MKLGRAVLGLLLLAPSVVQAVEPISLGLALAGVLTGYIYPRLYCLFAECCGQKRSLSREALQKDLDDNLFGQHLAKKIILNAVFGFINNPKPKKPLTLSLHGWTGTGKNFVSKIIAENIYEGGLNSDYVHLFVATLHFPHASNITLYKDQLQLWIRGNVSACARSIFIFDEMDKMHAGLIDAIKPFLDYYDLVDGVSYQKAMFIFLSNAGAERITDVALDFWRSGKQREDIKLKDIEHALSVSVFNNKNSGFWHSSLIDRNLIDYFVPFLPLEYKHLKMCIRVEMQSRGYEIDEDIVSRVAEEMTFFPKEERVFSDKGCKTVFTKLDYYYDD
NADPH oxidase 4 (Homo sapiens), sequence (Q9NPH5 whole entry, looked up): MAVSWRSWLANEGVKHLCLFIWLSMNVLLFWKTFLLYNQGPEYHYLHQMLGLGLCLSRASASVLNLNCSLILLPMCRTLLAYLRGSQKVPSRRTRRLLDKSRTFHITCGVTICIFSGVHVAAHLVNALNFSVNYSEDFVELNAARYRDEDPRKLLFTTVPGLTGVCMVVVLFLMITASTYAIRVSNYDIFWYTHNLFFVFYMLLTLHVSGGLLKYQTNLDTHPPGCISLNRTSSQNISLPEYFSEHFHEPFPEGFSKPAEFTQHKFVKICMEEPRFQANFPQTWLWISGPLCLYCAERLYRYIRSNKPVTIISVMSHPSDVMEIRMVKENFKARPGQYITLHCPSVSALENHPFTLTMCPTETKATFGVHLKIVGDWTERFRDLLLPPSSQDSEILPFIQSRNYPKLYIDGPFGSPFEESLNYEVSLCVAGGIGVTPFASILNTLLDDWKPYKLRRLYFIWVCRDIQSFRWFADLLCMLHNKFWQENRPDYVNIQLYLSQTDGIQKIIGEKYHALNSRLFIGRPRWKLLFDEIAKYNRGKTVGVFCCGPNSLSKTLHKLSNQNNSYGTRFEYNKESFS

Take `COc1ccc([Si](C)(C)[C@H]2[C@H](CCO)O[C@@]3(C(=O)N(Cc4cccc(N5CCOC5=O)c4)c4ccccc43)[C@@H]2C)cc1`: the composite z-score was 0.217 in test [1]; 0.71 in [6]; -0.0736 in [7]; -0.0637 with Torsin-1A (Homo sapiens) [8]; -0.217 with Torsin-1A (Homo sapiens) [9]; 1.47 in test [10]. Besides, the composite z-score in [12] is -0.0917. Further, the z-score is -5.72 (inactive) in test [2]; -0.112 (inactive) in test [3]; 0.907 (inactive) in test [4]; -0.827 (inactive) in [5]; -0.286 (inactive) in test [11]; 31.7 (active) in test [13]. In addition, the z-score was 29.4 (active) in test [14]; 1.37 (inactive) in [15]; 3.36 (inactive) in test [16]; 0.469 in test [17]; -1.96 (inactive) in [18]; 0.553 (inactive) in test [19]. In [20], the z-score stood at 0.479.

In the case of `COC(=O)[C@@]1(Cc2ccccc2)[C@H]2c3cc(C(=O)N4CCCC4)n(Cc4ccccc4)c3C[C@H]2CN1C(=O)c1ccccc1`, the composite z-score was 0.651 in test [1]; 0.589 in test [6]; 0.53 in test [7]; -0.112 in the test with Torsin-1A (Homo sapiens) [8]; -0.0741 with Torsin-1A (Homo sapiens) [9]; -0.606 in test [10]. Moreover, the composite z-score in [12] was 0.128. Also, the z-score in test [2] was -3.2 (inactive); in test [3], -0.402 (inactive); in test [4], 1.74 (inactive); in [5] it was -0.0064 (inactive); in [11], -1.83 (inactive); in test [13], 3.6 (inactive). Further, the z-score in [14] is 0.945 (inactive); in [15] it was 0.365 (inactive); in test [16] it was 1.03 (inactive); in [17] it was -0.276; in test [18] it was -0.218 (inactive); in test [19], -0.0718 (inactive). Besides, the z-score in test [20] is -1.23.

Turning to `COC(=O)[C@]1(Cc2ccccc2CN=[N+]=[N-])N=C(c2ccc(OCCCO)cc2)O[C@@H]1c1ccccc1CN=[N+]=[N-]`, the composite z-score in test [1] is 0.749; in test [6], -0.908; in test [7], -0.0471; in the test with Torsin-1A (Homo sapiens) [8] it was -0.355; with Torsin-1A (Homo sapiens) [9], -0.27; in test [10], 0.353. Besides, in [12], the composite z-score turned out to be 0.0962. In addition, the z-score in test [2] was -4.12 (inactive); in [3], -0.247 (inactive); in [4], 1.6 (inactive); in test [5], -1.01 (inactive); in [11], 1.23 (inactive); in test [13] it was 30.8 (active). In addition, the z-score in [14] is 24.1 (active); in test [15], 1.88 (inactive); in test [16], 5.85 (inactive); in test [17], 0.196; in [18], -2.35 (inactive); in test [19], -0.0356 (inactive). Also, the z-score in test [20] was -1.79.

`C=C(CCCC)/C(=C/C[C@H](OC(=O)c1ccncc1)c1ccc(CO)o1)c1cc(C(=O)OC)ccc1OC`: the composite z-score was determined as 0.0136 in test [1]; 0.551 in test [6]; 0.221 in [7]; 0.428 with Torsin-1A (Homo sapiens) [8]; 0.646 in the test with Torsin-1A (Homo sapiens) [9]; 1.63 in test [10]. In test [12], the composite z-score was 0.178. Also, the z-score in test [2] was -0.441 (inactive); in [3] it was -0.525 (inactive); in test [4], 0.201 (inactive); in test [5] it was 2.68 (inactive); in [11] it was -0.432 (inactive); in [13] it was 4.31 (inactive). The z-score in test [14] is 0.756 (inactive); in test [15] it was 2.04 (inactive); in [16], 0.332 (inactive); in test [17], -0.247; in test [18] it was -0.582 (inactive); in test [19], -0.903 (inactive). Also, the z-score in [20] is -1.57.
